# From PubChem
# Rows were chosen to be rich in hits. Some 10% of all compounds tested hit in one or more screens of this group.
# BAZ2B inh: blocks human BAZ2B. AlphaScreen BAZ2B-H3K14Ac peptide displacement. Potency, µM (doses to about 114 µM), inactives show at the top dose activity change, negative = inhibition, hits mostly inhibitors. AID 504333. hit rate 4.4% among 360,000. Q9UIF8; also: potency is read from the fitted curve at half-maximal effect; % is scaled to controls: 0 for no effect and ±100 for the full control effect; nearly all actives have a fitted effect of over 60% in size
#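 BAZ2B 50 nM plus b-H3(5-23)K14Ac 50 nM, PBS pH 7.4/0.01% Tween-20, 30 min RT; compound added (max 110 uM), 30 min RT; streptavidin donor/Ni-chelate acceptor beads 10 ug/mL final, 20 min dark; AlphaScreen read.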
# CtBP-E1A blk: inhibitors of CtBP/E1A interaction. AlphaScreen GST-E1A/His-CtBP binding, 1536-well; hits give low values. activity change, % (no concentration beside the values). hit rate 0.49% among 340,000; in the data active = activity change below about -65%; inconclusive = mostly about -30% to -63%; also: % is scaled to controls: 0 for no effect and ±100 for the full control effect
#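 Protein mix (5X: 125 nM each GST-E1A, His-CtBP) was incubated with pinned compound 2 h at 37 deg C in dark, in 50 mM Tris pH 8.0 buffer with 300 mM NaCl. Glutathione donor and nickel acceptor beads followed; AlphaScreen signal read after 1 h.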
# HP1b binding inh: blocks HP1-beta chromodomain binding to methylated histone tails | AID 540317 | Potency, µM (doses to about 114 µM), inactives show top-dose activity change, negative = inhibition, most hits filed as inhibitors | hit rate 0.56% among 390,000 | AlphaScreen HP1-beta / biotin-H3K9me3 peptide binding; also: potency is read from the fitted curve at half-maximal effect; nearly all actives have a fitted effect of over 70% in size
# Target sequence (P83916 whole entry, looked up): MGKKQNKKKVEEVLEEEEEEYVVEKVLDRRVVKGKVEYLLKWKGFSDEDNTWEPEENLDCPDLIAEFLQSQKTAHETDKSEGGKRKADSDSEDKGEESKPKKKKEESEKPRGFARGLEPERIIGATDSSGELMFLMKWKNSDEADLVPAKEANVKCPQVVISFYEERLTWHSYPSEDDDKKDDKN
#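 HP1-beta protein (50 nM final) preincubated 30 min at room temperature with biotinylated H3(1-18)K9me3 peptide (50 nM) in PBS pH 7.4, 0.01% Tween-20, then compound added for 30 min. AlphaScreen streptavidin donor/nickel chelate acceptor beads (10 ug/mL final), 30 min dark, luminescence read.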
# G9a block: G9a (human) methyltransferase inhibition; hit rate 8.8% among 350,000; Potency, µM (top dose mostly 102 µM), without a hit: at the top dose activity, negative = inhibition, actives largely listed as inhibitors; G9a H3K9 monomethylation, AlphaScreen, 2 h; Q96KQ7; AID 504332; also: potency is read from the fitted curve at half-maximal effect; % is scaled to controls: 0 for no effect and ±100 for the full control effect; nearly all actives have a fitted effect of over 75% in size
# Target sequence (Q96KQ7 913-1193 limits assumed): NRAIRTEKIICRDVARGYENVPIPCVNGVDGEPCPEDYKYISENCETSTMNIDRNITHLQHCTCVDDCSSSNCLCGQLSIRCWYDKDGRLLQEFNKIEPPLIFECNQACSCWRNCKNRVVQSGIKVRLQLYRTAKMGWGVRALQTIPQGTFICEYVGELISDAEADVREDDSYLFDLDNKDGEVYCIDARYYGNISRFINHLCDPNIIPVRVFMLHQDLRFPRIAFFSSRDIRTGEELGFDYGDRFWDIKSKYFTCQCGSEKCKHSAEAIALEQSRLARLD
#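 Chemiluminescent proximity detection of H3K9 monomethylation, read after 10 min bead incubation in the dark. Reaction: 20 nM G9a, 500 nM biotin-H3K9 peptide, 20 uM SAM cofactor, 2 h, room temperature, following 15 min enzyme-compound preincubation.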
# Six1-Eya2 blk: blocks human Six1 binding to Eya2. Q15475+O00167. AlphaScreen GST-Six1/His-Eya2 binding, biochemical; hits give low values. activity change, % (no concentration beside the values). hit rate 0.56% among 360,000. AID 651725; in the data active = activity change below about -65%; inconclusive = mostly about -30% to -63%; also: % is scaled to controls: 0 for no effect and ±100 for the full control effect
#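 Compounds are tested against tagged Six1 and Eya2 proteins bridged by glutathione donor and nickel acceptor beads; after a one-hour incubation at 37 °C without light, AlphaScreen emission is recorded.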
# JMJD2A Tudor inh: JMJD2A Tudor domain (human) inhibition | O75164 | AlphaScreen JMJD2A-Tudor / H3K4me3 peptide binding | Potency, µM (titrated, usually from 114 µM), without a hit: at the highest dose activity change, negative = inhibition, actives largely listed as inhibitors | hit rate 4.4% among 390,000 | AID 504339; also: potency is read from the fitted curve at half-maximal effect; % is scaled to controls: 0 for no effect and ±100 for the full control effect; nearly all actives have a fitted effect of over 50% in size
# * = called active by the depositor; u = inconclusive; x = no result shown; [ ] = remark or other dose. Unless noted, calls follow the shape of the dose curve; as a rule, active = well fitted inhibition curve with a large enough effect; inconclusive = small, poorly fitted or top-dose-only effect; inactive = no such curve, though single readings can be large or run the other way.
SMILES,BAZ2B inh,CtBP-E1A blk,HP1b binding inh,G9a block,Six1-Eya2 blk,JMJD2A Tudor inh
Cc1c(N=NC2=C(O)CC(C)(C)CC2=O)c(=O)n(-c2ccccc2)n1C,35µM*,u,u,-12%[12.7 µM],-25,50µM*
COc1ccc(Br)cc1C1Sc2ccccc2NC2=C1C(=O)c1ccccc12 (centres undefined),x,x,18%,-6%[59 µM],x,-8%
Cc1ccc(NC(=O)CSc2ccc(-c3sc(-c4ccccc4)nc3C)nn2)cc1F,0%,x,60%,10%[59 µM],x,12%
Cn1c(=O)c(=O)n(C)c2cc(S(=O)(=O)Nc3ccc(Cl)c(C(F)(F)F)c3)ccc21,x,x,34%,-27%[59 µM],x,-11%
COC(=O)c1cc(OC)c(OC)cc1NC(=O)CCN1C(=O)C2CCCCC2C1=O (centres undefined),x,0,x,x,-3,x
Cc1ccc(C)c(S(=O)(=O)N2CCCOC2CNC(=O)C(=O)NCc2cccs2)c1 (centres undefined),-4%,4,23%,u,-2,-5%
O=C(CCC(=O)Nc1ccccc1Cl)NNC(=O)Nc1cccc([N+](=O)[O-])c1,-9%,-2,3%,x,0,-5%
O=C(Cn1c(=O)n(-c2cccc(C(F)(F)F)c2)c(=O)c2sccc21)NCC1CCCO1 (centres undefined),-1%,0,9%,8%,-20,40µM*
COC(=O)c1ccc2c(c1)N(Cc1ccc(F)cc1)C(=O)c1ccccc1S2,3%,x,63%,3%[59 µM],x,2%
CCOc1ccc(-c2c(=O)n(OCc3ccccn3)c3ccccc3[n+]2[O-])cc1,-9%,2,17%,17%,0,-5%
OCCN(Cc1ccccc1)CC1CC2C=CC1C2 (centres undefined),u,4,-51%,14µM*,4,3.2µM*
c1ccc2c(CNc3ccc(CNc4ncn[nH]4)cc3)cccc2c1,45µM*,-12,u,u,-23,56µM*
COc1ccc(N=C2NC(=O)/C(=C/C=C/c3ccccc3)S2)cc1,-14%,4,13%,x,0,-10%
Oc1cccc(CN2CCCCC2)c1,8%,-4,19%,14%[59 µM],10,-6%
O=C(CSc1nc2c(cnn2-c2ccc(F)cc2)c(=O)[nH]1)N1N=C(c2cccs2)CC1c1ccc(F)cc1 (centres undefined),1.3µM*,x,x,32µM*,x,x
CC1CCN(S(=O)(=O)c2ccc(C(=O)Nc3sc4c(c3C(N)=O)CC(C)(C)NC4(C)C)cc2)CC1,5%,x,26%,-20%[59 µM],x,u
CC1CCN(C(c2ccc(N(C)C)cc2)c2nnnn2Cc2ccc(F)cc2)CC1 (centres undefined),13µM*,0,u,-5%[0.501 µM],-11,u
CN(CC(=O)Nc1ccccc1C(F)(F)F)C(=O)CCc1nc2sc3c(c2c(=O)[nH]1)CCCC3,-18%,-2,7%,17%,1,-22%
COC(=O)C1=C[C@@H](C(=O)OC)[C@@H]2C3=C(C(=O)C2(C)C)[C@H](c2ccccc2)[C@@H]2C(=O)N(c4ccccc4)C(=O)[C@@H]2[C@@H]3C1,x,x,37%,x,x,-19%
O=C(CN1C(=O)S/C(=C\C=C\c2ccccc2)C1=O)N1CCCCC1,-20%,1,33%,u,-2,-8%
COc1cc(/C=C2\SC(=Nc3ccccc3)NC2=O)cc(Cl)c1O,-32%,16,-14%,45µM*,-17,u
CCc1ccc(-c2nc(SCC(=O)NC3CC3)n[nH]2)cc1,11%,3,2%,45µM*,6,-6%
COc1ccc(C(=O)Nc2ccc3nc(N4CCOCC4)sc3c2)cc1OC,4%,-2,31%,-7%[12.7 µM],-5,0%
CC1=C(C(=O)OCc2ccccc2)C(c2ccc(C(C)(C)C)cc2)NC(=O)N1CCCCCC(=O)O (centres undefined),50µM*,4,-8%,45µM*,0,-28%
CCOc1cc(/C=C(\C#N)c2[nH]nc(N)c2C#N)ccc1O,-34%,-81*,22%,u,-67*,-33%
SMILES,BAZ2B inh,CtBP-E1A blk,HP1b binding inh,G9a block,Six1-Eya2 blk,JMJD2A Tudor inh
COc1ccc(OC)c(CNc2sc3c(c2C(=O)Nc2cc(OC)ccc2OC)CCCC3)c1,22µM*,x,-21%,11µM*,x,u
COc1cc(CN2CCN(S(=O)(=O)c3ccccc3)CC2)cc(OC)c1OC,u,x,u,28µM*,6,20µM*
Cc1ccc(C(=O)OCC(=O)Nc2cc(F)ccc2F)cc1NC(=O)c1ccco1,5%,7,26%,-7%,-3,-4%
COC(=O)C1=NN(N=O)C2(CC(=O)N(c3cc(C)cc(C)c3)C2=O)C1 (centres undefined),-2%,-12,36%,14µM*,-3,u
CC12CCC(CC1O)C2C(=O)O (centres undefined),x,0,x,x,1,x
O=C(O)c1[nH]c2ccccc2c1NS(=O)(=O)c1ccc(F)cc1,u,8,2%,71µM*,3,-21%
COc1cc(NC(=O)CCN2CCN(Cc3ccccc3)CC2)cc(OC)c1,-31%,-2,13%,-3%[59 µM],-2,-5%
CN(C)c1ccnc(C(=O)O)c1,22µM*,-13,1%,4.5µM*,u,0.71µM*
CSc1ccc(S(=O)(=O)N2CCC(C(=O)NC3CC3)CC2)cc1,6%,7,-2%,35µM*,4,-14%
O=C(O)CC/C(=N/NC(=O)CNC(=O)Cc1ccc(Cl)cc1)c1ccccc1,-12%,5,45%,-6%[12.7 µM],-5,-4%
CCN(c1ccccc1)S(=O)(=O)c1ccc(Cl)c(NC(=O)CSc2nncs2)c1,4%,11,18%,5%,-1,79µM*
COc1ccc(S(=O)(=O)N2CCN(S(=O)(=O)c3c(F)cccc3F)CC2)cc1,-12%,x,x,5%[12.7 µM],x,-18%
CCc1nnc(NC(=O)C(NC(=O)c2ccccc2Cl)C(C)C)s1 (centres undefined),-17%,0,2%,u,21,-12%
Cc1ccc(Nc2ncnc3c2nnn3Cc2ccccc2)cc1,21%,5,11%,47%,3,-6%
COc1cc(/C=C2/C(=O)NN(c3cccc(C)c3)C2=O)cc([N+](=O)[O-])c1O,40µM*,x,u,35µM*,13,56µM*
Cc1cccc(NC(=O)CN2CCSc3ccccc32)c1,u,0,31%,45µM*,10,-24%
CCC(=O)Nc1ccc(C(=O)NNC(=O)Cc2ccccc2)cc1,-1%,10,29%,50%[59 µM],7,-21%
O=C(Nc1cccc(S(=O)(=O)NC2=NCCC2)c1)c1cc(-c2ccco2)nc2ccccc12,35µM*,-3,u,40µM*,u,u
COc1ccc(CC(=O)NCc2n[nH]c(=S)n2-c2cccc(Cl)c2)cc1,-20%,1,44%,3.2µM*,3,50µM*
Cc1ccc(/C=c2/sc3n(c2=O)CCCN=3)o1,-7%,-1,26%,8.9µM*,-2,-13%
